The source of these data is PubChem BioAssay (Tox21).

Test [1] can be described thus: qHTS assay to identify small molecule antagonists of the farnesoid-X-receptor (FXR) signaling pathway - cell viability counter screen (AID 743221; active means well fitted cell-killing curve with a large enough effect in the repeat runs, not every such curve was filed as active; further: nearly all actives have a fitted effect of over 50% in size; further: potency means the concentration at half of the fitted maximal effect). In a few lines:
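Luminescence from CellTiter-Glo measures cytotoxicity in GeneBLAzer FXR-UAS-bla HEK 293T cells. Cells were exposed to compounds with 50 uM chenodeoxycholic acid (final) for 16 h at 37 C, in wells also used for the reporter readout.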
(In general: qHTS replaces the single test concentration by a dilution series.)

Test [2] in a line: qHTS assay to identify small molecule agonists of the endoplasmic reticulum stress response signaling pathway (AID 1159516; active means well fitted activation curve with a large enough effect in the signal ratio in the repeat runs, not every such curve was filed as active; the % refers to the signal ratio). An outline of the steps: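 Ratiometric FRET readout (405 nm excitation; 460 and 530 nm emission) of a beta-lactamase gene driven by the ER stress response element, after 2 hr substrate loading. HeLa ESRE-bla cells were seeded overnight and treated with compounds for only 5 hr at 37 C.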

Test [3] can be described thus: qHTS assay to identify small molecule antagonists of the retinoid-related orphan receptor gamma (ROR-gamma) signaling pathway - cell viability counter screen (AID 1159520). Further: nearly all actives have a fitted effect of over 50% in size. Further: potency means the concentration at half of the fitted maximal effect. An outline of the steps: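 Tet-on ROR gamma CHO cells were given compounds for 2 hr, then doxycycline hyclate at 1 uM final, and incubated 16 hr at 37 C. Viability was measured as ATP content by CellTiter-Glo luminescence.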

Test [4] is described as follows: qHTS assay to identify small molecule agonists of the AP-1 signaling pathway - cell viability counter screen (AID 1159525; calls by dose curve; further: nearly all actives have a fitted effect of over 55% in size; further: potency means the concentration at half of the fitted maximal effect). In a few lines:
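Same-well cytotoxicity counter screen of the Tox21 10K library in ME-180 cells. The readout is ATP-dependent luminescence after 5 h compound treatment. Data are normalised to DMSO and tetra n-octyl ammonium bromide controls.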

The target in test [5] is Peroxisome proliferator-activated receptor delta (Homo sapiens) (UniProt Q03181). In words: qHTS assay to identify small molecule agonists of the peroxisome proliferator-activated receptor delta (PPARd) signaling pathway (AID 743212; calls by dose curve). An outline of the steps:
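Tox21 library screened in GeneBLAzer PPARd UAS-bla HEK293H cells. After compound treatment at 37 C, a FRET-based beta-lactamase substrate was applied for 2 h and fluorescence recorded.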

The nature of test [6]: qHTS assay to identify small molecule antagonists of the peroxisome proliferator-activated receptor delta (PPARd) signaling pathway - cell viability counter screen (AID 743213). Further: nearly all actives have a fitted effect of over 50% in size. Further: potency means the concentration at half of the fitted maximal effect. An outline of the steps: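 PPARd-bla HEK293H cells were treated with compounds plus agonist L165041 (300 nM final) for 17 h at 37 C. Viability was then read in the same wells by CellTiter-Glo luminescence after 30 min at room temperature.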

Test [7] in a line: qHTS assay to identify small molecule agonists of the farnesoid-X-receptor (FXR) signaling pathway - cell viability counter screen (AID 743218). Further: nearly all actives have a fitted effect of over 45% in size. An outline of the steps: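 Viability counter screen in the same wells: CellTiter-Glo luminescence, 30 min room-temperature incubation, measured after the beta-lactamase read. Cells were GeneBLAzer FXR-UAS-bla HEK 293T, compound-treated 16 h at 37C.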

Test [8] addresses Nuclear receptor ROR-gamma (Homo sapiens) (UniProt P51449). The experiment in a line: qHTS assay to identify small molecule antagonists of the retinoid-related orphan receptor gamma (ROR-gamma) signaling pathway (AID 1159521; further: nearly all actives have a fitted effect of over 50% in size; further: potency means the concentration at half of the fitted maximal effect). An outline of the steps:
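CHO Tet-on RORγ, RORE-luc reporter. Cpd 2 h pre-incubation, then dox hyclate 1 uM final, 16 h, 37 C/5% CO2. ONE-Glo luminescence; decrease = antagonist.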

Test [9] can be described thus: qHTS assay to identify small molecule agonists of the RXR signaling pathway - cell viability counter screen (AID 1159529). Further: nearly all actives have a fitted effect of over 50% in size. Further: potency means the concentration at half of the fitted maximal effect. In a few lines:
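HEK 293T RXRa-bla cells, 2% CS-FBS; 5 h settle; cpd 16 h 37 C, 5% CO2; CellTiter-Glo 30 min RT, luminescence. Tetraoctyl ammonium bromide as positive control.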

The nature of test [10]: qHTS assay to identify small molecule agonists of the peroxisome proliferator-activated receptor delta (PPARd) signaling pathway - cell viability counter screen (AID 743211). Further: nearly all actives have a fitted effect of over 55% in size. Further: potency means the concentration at half of the fitted maximal effect. In a few lines:
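HEK293H PPARd-bla, 3000 cells/well; 5 h preincubation 37C/5% CO2; cpd in DMSO, 17 h 37C; B/G FRET substrate 2 h RT; CellTiter-Glo 30 min RT, luminescence.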

Test [11] is described as follows: qHTS assay to identify small molecule agonists of the endoplasmic reticulum stress response signaling pathway - cell viability counter screen (AID 1159517; calls by dose curve; further: nearly all actives have a fitted effect of over 50% in size; further: potency means the concentration at half of the fitted maximal effect). An outline of the steps: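 In parallel with the ESRE reporter read, cytotoxicity was scored by CellTiter-Glo luminescence (30 min, room temperature) on HeLa ESRE-bla cells dosed for 5 hr.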
A short description of test [12]: qHTS assay to identify small molecule agonists of the AP-1 signaling pathway (AID 1159526; calls by dose curve).
The target of test [13] is Retinoic acid receptor RXR-alpha (Homo sapiens) (UniProt P19793). In words: qHTS assay to identify small molecule agonists of the RXR signaling pathway (AID 1159527; calls by dose curve; further: nearly all actives have a fitted effect of over 35% in size). In a few lines:
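Read-out: beta-lactamase FRET ratio (405 nm excitation, 460 and 530 nm emission) after 2 hr substrate loading at room temperature. Cells were RXR-alpha-UAS-bla HEK 293T treated with compounds for 16 hr in 2% charcoal-stripped FBS medium.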

Test [14] addresses Bile acid receptor (Homo sapiens) (UniProt Q96RI1). In words: qHTS assay to identify small molecule antagonists of the farnesoid-X-receptor (FXR) signaling pathway (AID 743217; active means well fitted inhibition curve with a large enough effect in the signal ratio in the repeat runs, not every such curve was filed as active; the % refers to the signal ratio; further: potency means the concentration at half of the fitted maximal effect). In a few lines:
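Antagonist mode: chenodeoxycholic acid at 50 uM final stimulates a UAS-driven beta-lactamase reporter in HEK 293T FXR-bla cells during 16 h, 37C compound exposure. Read-out is FRET substrate fluorescence after 2 h at room temperature.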

The target is the same in test [15]. In words: qHTS assay to identify small molecule agonists of the farnesoid-X-receptor (FXR) signaling pathway (AID 743220; active means well fitted activation curve with a large enough effect in the signal ratio in the repeat runs, not every such curve was filed as active; the % refers to the signal ratio). In a few lines: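 FXR-UAS-bla HEK 293T cells carrying a UAS-driven beta-lactamase reporter were plated for 5 h at 37C/5% CO2, then exposed to DMSO-dissolved Tox21 10K compounds for 16 h at 37C. A LiveBLAzer B/G FRET substrate was loaded for 2 h at room temperature before fluorescence reading.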

Test [16] is described as follows: qHTS assay to identify small molecule agonists of the vitamin D receptor (VDR) signaling pathway - cell viability counter screen (AID 743224). Further: nearly all actives have a fitted effect of over 50% in size. Further: potency means the concentration at half of the fitted maximal effect. An outline of the steps: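 Counter screen run in the same wells as the VDR-bla reporter assay: CellTiter-Glo luminescence, 30 min at room temperature, after 16 h compound treatment at 37C of cells pre-plated for 4 h.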
The target of test [17] is Peroxisome proliferator-activated receptor delta (Homo sapiens) (UniProt Q03181). In words: qHTS assay to identify small molecule antagonists of the peroxisome proliferator-activated receptor delta (PPARd) signaling pathway (AID 743215; active means well fitted inhibition curve with a large enough effect in the signal ratio in the repeat runs, not every such curve was filed as active; the % refers to the signal ratio;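 further: cells stimulated with agonist L165041 at 300 nM final during compound exposure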; further: potency means the concentration at half of the fitted maximal effect). In a few lines:
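Agonist L165041 (300 nM final) added with compound to PPARd-bla HEK293H UAS-bla reporter cells; 17 h incubation at 37 C. Read-out: LiveBLAzer FRET substrate, 2 h at room temperature, fluorescence intensity.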

Test [18] in a line: qHTS assay to identify small molecule antagonists of the vitamin D receptor (VDR) signaling pathway - cell viability counter screen (AID 743225). Further: nearly all actives have a fitted effect of over 50% in size. Further: potency means the concentration at half of the fitted maximal effect. An outline of the steps: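 Read-out: CellTiter-Glo luminescence measured 30 min after reagent addition at room temperature. Cells were VDR-bla HEK 293T exposed 16 h at 37C, 5% CO2, to compound with 3 nM final calcitriol agonist.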

For test [19], the target named is Vitamin D3 receptor (Homo sapiens) (UniProt P11473). In words: qHTS assay to identify small molecule agonists of the vitamin D receptor (VDR) signaling pathway (AID 743222; calls by dose curve). An outline of the steps:
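Agonist mode, beta-lactamase reporter: fluorescence from LiveBLAzer B/G FRET substrate (2 h, room temperature) read after 16 h compound treatment at 37 C of VDR-bla cells, which were pre-incubated 4 h after seeding.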

Test [20] shares this target. In words: qHTS assay to identify small molecule antagonists of the vitamin D receptor (VDR) signaling pathway (AID 743223; active means well fitted inhibition curve with a large enough effect in the signal ratio in the repeat runs, not every such curve was filed as active; the % refers to the signal ratio). In a few lines:
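Antagonist mode uses 1alpha,25-dihydroxyvitamin D3 at 3 nM final as stimulus. VDR-bla cells receive compounds in DMSO, incubate 16 h at 37C, then a beta-lactamase FRET substrate for 2 h at room temperature before fluorescence measurement.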

Results filed as inconclusive are left out. The source made the active and inactive calls. Unless noted, the call rests on the fitted dose curve; in most records, active means well fitted curve in the direction sought with a large enough effect in the repeat runs; inconclusive means weak or mixed curves; inactive means no such curve, though single readings can be large; an effect the other way counts as inactive or inconclusive.

Sequence of Peroxisome proliferator-activated receptor delta (Homo sapiens) (Q03181 whole entry, looked up): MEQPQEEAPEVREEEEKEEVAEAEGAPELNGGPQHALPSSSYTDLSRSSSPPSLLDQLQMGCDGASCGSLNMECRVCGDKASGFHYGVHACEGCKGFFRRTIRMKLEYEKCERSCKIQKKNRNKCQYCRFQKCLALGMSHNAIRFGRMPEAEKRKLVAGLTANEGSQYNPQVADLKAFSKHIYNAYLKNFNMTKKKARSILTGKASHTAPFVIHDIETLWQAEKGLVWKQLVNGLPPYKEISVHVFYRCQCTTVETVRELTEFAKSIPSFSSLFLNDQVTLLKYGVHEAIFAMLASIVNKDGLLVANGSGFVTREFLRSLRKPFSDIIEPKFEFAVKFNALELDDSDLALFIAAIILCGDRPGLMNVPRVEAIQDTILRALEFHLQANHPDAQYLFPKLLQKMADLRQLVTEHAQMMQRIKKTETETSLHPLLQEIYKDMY
Sequence of Bile acid receptor (Homo sapiens) (Q96RI1 whole entry, looked up): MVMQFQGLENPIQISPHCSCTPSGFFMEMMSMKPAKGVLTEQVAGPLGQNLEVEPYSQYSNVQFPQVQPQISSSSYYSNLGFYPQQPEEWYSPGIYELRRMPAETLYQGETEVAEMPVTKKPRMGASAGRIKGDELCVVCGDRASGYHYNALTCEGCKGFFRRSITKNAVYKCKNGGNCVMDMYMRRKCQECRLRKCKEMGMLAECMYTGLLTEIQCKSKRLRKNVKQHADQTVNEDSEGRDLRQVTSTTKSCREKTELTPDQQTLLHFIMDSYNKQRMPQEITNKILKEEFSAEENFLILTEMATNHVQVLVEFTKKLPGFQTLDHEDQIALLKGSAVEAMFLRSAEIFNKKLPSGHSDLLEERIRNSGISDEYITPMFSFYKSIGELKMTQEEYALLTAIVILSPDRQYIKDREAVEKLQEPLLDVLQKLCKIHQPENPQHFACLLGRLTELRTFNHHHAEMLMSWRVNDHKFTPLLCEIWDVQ
Sequence of Retinoic acid receptor RXR-alpha (Homo sapiens) (P19793 whole entry, looked up): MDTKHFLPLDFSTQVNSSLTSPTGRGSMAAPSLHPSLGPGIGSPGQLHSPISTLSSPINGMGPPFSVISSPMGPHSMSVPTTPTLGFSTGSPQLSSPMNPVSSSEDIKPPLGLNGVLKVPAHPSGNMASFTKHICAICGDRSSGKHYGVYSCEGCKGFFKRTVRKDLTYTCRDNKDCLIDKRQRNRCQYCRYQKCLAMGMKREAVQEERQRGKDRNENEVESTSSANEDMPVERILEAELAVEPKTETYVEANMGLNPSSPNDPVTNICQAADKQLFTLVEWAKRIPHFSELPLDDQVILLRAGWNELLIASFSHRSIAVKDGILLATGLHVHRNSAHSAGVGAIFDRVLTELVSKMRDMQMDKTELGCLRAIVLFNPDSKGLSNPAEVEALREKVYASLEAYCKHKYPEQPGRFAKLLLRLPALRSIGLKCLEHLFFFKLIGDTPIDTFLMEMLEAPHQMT
Sequence of Vitamin D3 receptor (Homo sapiens) (P11473 whole entry, looked up): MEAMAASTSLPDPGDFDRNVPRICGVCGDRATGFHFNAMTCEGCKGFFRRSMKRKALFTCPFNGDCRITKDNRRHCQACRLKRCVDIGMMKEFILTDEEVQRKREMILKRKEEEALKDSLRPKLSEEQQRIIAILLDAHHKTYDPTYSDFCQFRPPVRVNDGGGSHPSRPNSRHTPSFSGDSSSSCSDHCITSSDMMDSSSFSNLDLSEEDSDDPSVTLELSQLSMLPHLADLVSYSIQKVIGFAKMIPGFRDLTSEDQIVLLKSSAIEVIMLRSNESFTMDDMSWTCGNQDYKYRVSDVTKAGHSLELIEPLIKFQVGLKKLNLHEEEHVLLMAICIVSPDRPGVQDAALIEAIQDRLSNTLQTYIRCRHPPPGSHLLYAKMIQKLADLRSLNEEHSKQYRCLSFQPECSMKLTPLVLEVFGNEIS

For `CC(C)OC(=O)c1cc(C(=O)OC(C)C)cc([N+](=O)[O-])c1`, the Potency entry in test [1], in [2], in [3] and in test [4] was “inactive” throughout.
Regarding `CC(O)C#CC(C)O` (stereo unspecified), the call in [5] was inactive. Further, the Potency result in test [6], in test [7], in [1] and in [2] was “inactive” each time. In addition, the Potency is 27 µM (active) in test [3], 19.1 µM (active) in test [8] and 43.2 µM (active) in test [9].
On to `CN(C)CCOC(c1ccccc1)c1ccccc1` (tested in a mixture with another compound), for which the Potency result in test [2], in test [3] and in [4] was “inactive” throughout.
In the case of `CN1[C@@H]2CC[C@H]1CC(OC(=O)C(CO)c1ccccc1)C2` (stereo partly specified), the Potency result in test [10], in test [6], in test [7], in [1], in test [11] and in test [3] was “inactive” each time. Further, the Potency result in [4], in [12] and in test [13] was “inactive” throughout. For the same compound, in [9], the Potency is 48.9 µM (active).
Take `O=C1c2c(O)ccc(O)c2C(=O)c2c(NCCNCCO)ccc(NCCNCCO)c21`: the figures for the Potency in test [10], in [14] and in [3] were 29.8 µM (active), 26.6 µM (active) and 23.7 µM (active), respectively. The Potency entry in [6], in test [15], in test [1], in test [11] and in test [8] was “inactive” in each case.
For `CC1CCCNC1` (stereo unspecified), the Potency result in [7], in test [1], in test [11], in [3] and in [4] was “inactive” throughout. Also, the Potency in [16] is 47.9 µM (active).
Take `O=C(Nc1ccc(Cl)cc1)Nc1ccc(Cl)c(C(F)(F)F)c1`: the Potency in test [10] is 13.3 µM (active); in test [17] it was 26.6 µM (active); in test [1], 16.8 µM (active); in [18], 12 µM (active); in test [11] it was 21.3 µM (active); in [3] it was 23.7 µM (active). In addition, the Potency in [8] is 7.5 µM (active); in test [4], 16.9 µM (active); in test [9], 12 µM (active). In [15], the Potency result is “inactive”.
On to `N#CSCSc1nc2ccccc2s1`, for which the Potency in test [6] was 4.9 µM (active); in test [16] it was 12.3 µM (active); in test [18] it was 15.5 µM (active); in test [11] it was 12.3 µM (active); in [3] it was 4.33 µM (active); in [8], 13.7 µM (active). Also, the Potency in test [4] was 43.6 µM (active). In addition, the Potency entry in test [7] is “inactive”.
As to `Clc1ccccc1CN1CCc2sccc2C1`, the Potency result in test [6], in test [7], in test [1], in [16], in test [18] and in test [11] was “inactive” throughout. The Potency result in test [3] and in [9] was “inactive” throughout.
For `CCc1cccc(C)c1`, the compound was classed as inactive in test [5]. For the same compound, the Potency result in test [6], in test [17], in test [14], in [7], in [15] and in test [1] was “inactive” each time. The Potency result in test [19], in [20], in test [18], in [11], in test [3] and in test [4] was “inactive” each time. The Potency result in test [13] and in [9] was “inactive” throughout.
`CCCCCCCC/C=C\CCCCCCCC(=O)OCCOC(=O)CCCCCCC/C=C\CCCCCCCC`: the Potency result in test [10], in test [6], in test [17], in test [14], in test [15] and in test [1] was “inactive” throughout. In addition, the Potency result in test [19], in test [20], in test [16], in [11], in test [3] and in test [4] was “inactive” in each case. The Potency result in [12], in test [13] and in [9] was “inactive” each time. In addition, the compound was classed as inactive in [5].
